Sampled rows, rich in hits. Any-hit rate of the full collection: about 19%.
IL1B secr inh: blocks inflammasome-driven IL-1 beta release; activity change, % at 57.5 µM; THP-1 LPS/ATP IL-1B secretion, AlphaLISA, 16 h; stronger effect = lower value; AID 743279; actives 4.7% (n = 360,000); in the data active means activity change below about -50%; inconclusive means mostly about -30% to -49%
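THP-1 cells pretreated 1 hr with compounds (up to 57.5 uM final), then stimulated with LPS (250 ng/mL final) plus ATP (1.25 mM final); secreted IL-1B measured by AlphaLISA after 16 hr, decreased signal indicating inhibition.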
TDP1 cell CPT: growth inhibition of DT40 Tdp1-/-;hTDP1 cells with camptothecin (screen for TDP1 inhibitors); actives 12% (n = 420,000); AID 686979; chicken DT40 Tdp1-/-;hTDP1 cells + 20 nM CPT, ATP luminescence, 48 h; Potency, µM (doses to about 46.2 µM), usual class: inhibitors; further: nearly all actives have a fitted effect of over 55% in size
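Chicken DT40 Tdp1-/- cells complemented with human TDP1, 400 cells/well, exposed to compounds plus 20 nM camptothecin for at least 48 h at 37 C; viability read as ATP content by CellTiter-Glo luminescence.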
HepG2 viability: HepG2 cytotoxicity, counter-screen for TGF-b inhibitors; HepG2 CAGA-GFP viability, ATP luminescence, 18 h; Potency, µM (highest dose often 46.1 µM), actives largely listed as cytotoxic; actives 0.76% (n = 410,000)
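HepG2 CAGA-GFP cells (1000/well, DMEM with 1% FBS) received compound, then TGF-beta at 500 pg/mL final, and were incubated 18 hours at 37 degrees C. Viability was read by CellTiter-Glo luminescence. Media-only wells were set as complete cell-killing and DMSO as no toxicity.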
S-ASM inh: inhibitors of human secretory acid sphingomyelinase; P17405; AID 504937; placental ASM, HMU-PC fluorogenic substrate, 60 min; Potency, µM (series often up to 57.5 µM), actives largely listed as inhibitors; actives 0.006% (n = 340,000)
Target sequence (P17405 47-631 limits assumed): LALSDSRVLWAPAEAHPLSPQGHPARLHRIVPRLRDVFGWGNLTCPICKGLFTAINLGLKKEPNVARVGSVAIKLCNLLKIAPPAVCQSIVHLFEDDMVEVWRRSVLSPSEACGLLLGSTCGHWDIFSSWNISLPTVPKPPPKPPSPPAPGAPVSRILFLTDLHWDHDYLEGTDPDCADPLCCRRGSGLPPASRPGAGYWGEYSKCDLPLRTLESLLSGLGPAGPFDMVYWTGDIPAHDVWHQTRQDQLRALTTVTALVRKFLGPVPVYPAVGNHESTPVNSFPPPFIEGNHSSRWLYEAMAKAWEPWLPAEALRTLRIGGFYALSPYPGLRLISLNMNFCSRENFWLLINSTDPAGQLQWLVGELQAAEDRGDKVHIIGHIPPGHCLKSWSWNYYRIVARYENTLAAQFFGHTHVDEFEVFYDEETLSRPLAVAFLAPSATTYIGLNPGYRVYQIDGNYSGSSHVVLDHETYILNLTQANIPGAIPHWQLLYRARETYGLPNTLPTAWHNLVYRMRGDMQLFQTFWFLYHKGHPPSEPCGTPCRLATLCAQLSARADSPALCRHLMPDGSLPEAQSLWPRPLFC
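Human placenta-derived ASM preincubated with compound 10 min at room temperature, then reacted with 9 uM (final) fluorogenic HMU-PC substrate for 60 min at 37 C. Stop solution raises pH to 10; fluorescence read at Ex 386/Em 447 nm.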
TGFb inhibitor: blocks TGF-b signaling; HepG2 CAGA-GFP TGF-b/SMAD3 reporter, GFP fluorescence, 18 h; TGF-beta stimulated, 500 pg/mL final; Potency, µM (doses to about 46.1 µM), most hits filed as inhibitors; actives 1.2% (n = 410,000); AID 588855; further: nearly all actives have a fitted effect of over 65% in size
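Read-out: total well GFP (ex488/em500-530) summed from mean per-cell fluorescence. Cells: HEPG2 CAGA-GFP, 1% FBS DMEM, 18 h at 37 degrees C with 500 pg/mL final TGF-beta. Unstimulated wells served as the full-inhibition control; stimulated DMSO wells = 0%.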
DT40 TDP1 no CPT: qHTS for Inhibitors of human tyrosyl-DNA phosphodiesterase 1 (TDP1): qHTS in cells in absence of CPT; DT40 Tdp1-/- hTDP1 cells, no CPT, ATP luminescence, 48 h; Potency, µM (series often up to 46.2 µM), hits mostly inhibitors; actives 15% (n = 420,000); AID 686978, 2013; further: nearly all actives have a fitted effect of over 55% in size
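A cellular qHTS used chicken DT40 cells lacking endogenous Tdp1 but carrying stably transfected human TDP1. Compounds were applied without camptothecin, and cell growth kinetics were judged by ATP-dependent luminescence after ≥48 hr.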
Numbers stand for hits; – = inactive; ? = inconclusive; · = no result shown; [ ] = dose if it differs, or a comment. Unless noted, the call rests on the fitted dose curve; in most records, active means well fitted curve in the direction sought with a large enough effect; inconclusive means small, poorly fitted or top-dose-only effect, or another doubt; inactive means no such curve, though single readings can be large; an effect the other way counts as inactive or inconclusive.

SMILES | IL1B secr inh | TDP1 cell CPT | HepG2 viability | S-ASM inh | TGFb inhibitor | DT40 TDP1 no CPT
Fc1cccc(-c2nnn3c2nc(NCc2ccc4c(c2)OCO4)c2ccccc23)c1 | · | – | – | · | – | ?
COc1cccc(Cn2c(CNC(=O)c3cc([N+](=O)[O-])ccc3Cl)nc3cccnc32)c1 | · | 16.4µM | – | · | – | ?
COc1ccc(C2/C=C\CN(CC(C)C)C(Cc3ccccc3)C(=O)N2Cc2ccc(F)cc2)cc1 (stereo not given) | · | · | – | · | – | ·
CC(C)n1nccc1NC(=O)COC(=O)c1ccc(NC(N)=O)cc1 | – | – | – | – | – | ?
COc1ccccc1OCC(=O)NNC(=O)c1cnccn1 | – | ? | – | – | – | ?
C=CCNC(=O)Nc1ccc2nc(C)sc2c1 | – | 16µM | – | – | – | ?
C=Cn1cc[n+](CC(=O)c2ccc(OC)cc2)c1 | – | ? | – | – | – | 21µM
CCN(C(=O)c1cc2c(Cl)nc3ccccc3c2s1)c1cccc(Cl)c1 | · | – | – | · | – | ?
COc1cccc(N2CCN(CC(=O)NC3=Nc4ccccc4N=C(C)C3c3ccccc3)CC2)c1 (stereo not given) | · | ? | – | – | – | ?
Cc1cc(N2CCN(C(C(=O)NC3CCCC3)c3ccc(-c4ccccc4)cc3)CC2)c2ccccc2n1 (stereo not given) | – | 7.31µM | · | · | · | 8.2µM
O=C(c1ccco1)N1CCN(C(c2ccccc2)c2nnnn2Cc2cccs2)CC1 (stereo not given) | – | – | – | – | – | ?
Cc1ccc(NCc2ccccc2-c2nnc(-c3ccccc3Cl)o2)cc1Cl | · | – | – | · | – | –
CN(Cc1ccco1)S(=O)(=O)c1ccc(CN2C(=O)c3cccnc3C2=O)s1 | – | – | – | – | ? | –
Cc1nn(-c2ccccc2)c(C)c1C(=O)OCC(=O)Nc1ccccc1Cl | – | – | – | · | – | –
O=C(Nc1nccs1)[C@@H]1CC=C[C@@H]2CCN(C3CC3)C(=O)[C@@H]21 | · | – | – | · | – | –
CC(C)(C)CNC(=O)c1cc2c(Br)ccc(Br)c2nc1N | – | ? | · | · | · | ?
COc1ccc(-n2c(=O)[nH]cc(C(=O)Nc3ccc4c(c3)OCO4)c2=O)cc1OC | – | – | – | – | – | –
COc1cc(NC(=O)c2cc(C3CC3)nc3c2c(C)nn3-c2ccc(C)cc2)cc(OC)c1 | · | ? | – | · | · | 6.51µM
CCCCN(C)C(=O)c1ccc(Nc2nc(C(N)COCc3ccccc3)cs2)nc1 (stereo not given) | ? | 12µM | – | · | – | 15µM
Cc1ccc(-c2nc3ccccc3s2)cc1S(=O)(=O)N1CCCC1 | – | 13µM | – | – | ? | ?
COc1cc(NC(=O)CCc2c(C)nn(-c3ccc(N4CCCCC4)nn3)c2C)cc(OC)c1OC | · | 21µM | – | · | – | ?
COC(=O)[C@@]1(Cc2ccc(OC)cc2)[C@@H]2C(=CC(=O)[C@H]2CC(=O)C(=O)N(C)C)CN1C(=O)c1ccccc1 | -76 | – | – | – | ? | 16µM
COc1ccc(OC)c(C(=O)CCCCC(=O)c2cc(OC)ccc2OC)c1 | – | ? | – | · | – | 18µM
CC12C=CC(=O)C=C1CCC1C2C(O)CC2(C)C1CCC2(O)C(=O)CO (stereo not given) | -60 | – | – | – | – | –
O=C(NCc1ccccc1)C(c1cccnc1)N(C(=O)c1ccccn1)c1ccc(F)cc1 (stereo not given) | – | – | – | – | – | –
SMILES | IL1B secr inh | TDP1 cell CPT | HepG2 viability | S-ASM inh | TGFb inhibitor | DT40 TDP1 no CPT
CCc1ccc(C(=O)C(C)OC(=O)Cc2n[nH]c(=O)c3ccccc23)cc1 (stereo not given) | – | 6.51µM | – | – | – | 7.31µM
O=C1CCC(C(=O)Nc2cccc(S(=O)(=O)Nc3ccccc3F)c2)=NN1 | – | 18µM | – | – | – | 13µM
COC(=O)c1cn(CCC#N)nc1-c1ccc2ccccc2c1 | -51 | – | – | – | – | –
O=C(NCCN1CCC(n2c(=O)[nH]c3ccccc32)CC1)c1c(F)cccc1F | -64 | – | · | · | · | –
CCOC(=O)c1cnc2cc(C(F)(F)F)ccc2c1N1CCN(c2cccc(Cl)c2)CC1 | · | ? | – | · | – | 23.1µM
COc1ccc2oc(-c3ccc(NC(=O)c4ccc(N5CCOCC5)c([N+](=O)[O-])c4)cc3)nc2c1 | – | ? | – | – | – | 2.1µM
COc1ccc(CCNC(=O)CCC(=O)N2CC(C)Oc3ccc(Cl)cc32)cc1OC (stereo not given) | – | 18.4µM | – | – | – | ?
Cc1ccc(CN2CCc3nc(N4CCN(C)CC4)ncc3C2)s1 | · | ? | – | · | – | ?
COc1ccc(CNC(=O)c2ccc(Cn3c(=O)c4cccn4c4cccnc43)cc2)cc1OC | · | – | – | · | – | –
COc1ccc(CN2C(=O)c3ccccc3C2=O)cc1C(=O)Nc1ccc(C)cc1C | – | – | – | · | – | ?
COc1ccc(CNC(=O)CN(c2ccc(C(C)=O)cc2)S(=O)(=O)c2ccc(C)cc2)cc1OC | – | – | – | – | – | –
CCOc1cc(C(=O)Nc2cccc(-c3nc4ccccc4o3)c2)cc(OCC)c1OCC | · | – | – | · | – | ?
CC(C)(C)OC1NS(=O)(=O)OCC1NCOC(Cl)(Cl)Cl (stereo not given) | – | 3.3µM | – | – | – | 3.7µM
Cc1ccc(CNC(=O)c2cn(C)c3ccc(S(=O)(=O)N(C)C4CCCCC4)cc3c2=O)cc1 | · | ? | – | · | – | ?
CCCN(C(=O)COC(=O)c1nc2nccc(C)n2n1)C1CCS(=O)(=O)C1 (stereo not given) | – | – | – | – | – | –
CCN(c1ccc(OC)cc1)S(=O)(=O)c1nnc(NC(=O)CC(C)C)s1 | -53 | – | – | – | – | –
O=[N+]([O-])c1ccc(/C=C/c2ccc3ccccc3n2)cc1 | – | ? | – | – | – | ?
CCC(C)[C@H](NC(=O)[C@@H]1CSC2c3ccccc3C(=O)N21)C(=O)NCc1ccco1 (stereo not given in full) | – | – | – | – | – | –
O=C(Nc1ccc(-c2nc3ccccc3o2)cc1)c1ccc(N2CCOCC2)c([N+](=O)[O-])c1 | – | 7.3µM | – | – | ? | 4.6µM
O=C(CSc1nnc(CNC(=O)c2c(F)cccc2Cl)o1)Nc1ccccc1F | · | – | – | · | ? | –
Cc1ccc(NC(=O)COc2ccc(N(C)S(=O)(=O)c3ccc(F)cc3)cc2)cc1 | – | ? | – | – | – | 16µM
Cc1cc2nccc(/C=C/c3ccc(N(C)C)cc3)c2cc1C | · | ? | – | · | – | ?
COC(=O)c1c(OCc2ccccn2)cc(=O)n2c1CCN(C(=O)c1n[nH]c3c1CCCC3)CC2 | · | – | · | · | · | –
Cc1nnc(SCC(=O)c2c(N)n(C3CC3)c(=O)[nH]c2=O)n1C | – | – | – | – | – | –
CCN(C(=O)COn1nnc2ccc(S(=O)(=O)N(C)C)cc21)C1CCS(=O)(=O)C1 (stereo not given) | – | – | – | – | – | –

Screening results deposited in PubChem BioAssay by National Center for Advancing Translational Sciences (NCATS).
